# Structures can show the parent of a compound that is named as a salt.
# Key:
# U-2932 [1] = experiment: growth inhibition by drug alone (1 - RLU/untreated control) (fraction); higher = stronger inhibition; conditions: 177Lu-lilotomab satetraxetan 0 ug/ml
# In short: (§1)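 Plates pre-printed with the Selleck Cambridge Cancer Compound library at 10/100 nM (RIVA) or 10/1,000 nM (U-2932) received 3,000 cells/well. These cells had been washed after 18 h untreated or with a radiolabelled anti-CD37 antibody conjugate (~600 MBq/mg; 0.5 µg/ml RIVA, 1 µg/ml U-2932). Growth inhibition was obtained from RealTime-Glo luminescence in relation to untreated no-drug wells. Each daily read from day 3, taken after 1 h at 37°C, was converted as 1 − RLU/mean of 48 such wells per plate.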
# RIVA [2] = experiment: as above; conditions: 177Lu-lilotomab satetraxetan 0 ug/ml
# In short: as §1
# U-2932 [3] = experiment: growth inhibition by drug plus 177Lu-lilotomab satetraxetan (1 - RLU/untreated control) (fraction); higher = stronger inhibition; conditions: 177Lu-lilotomab satetraxetan 1 ug/ml
# In short: as §1
# RIVA [4] = experiment: as above; conditions: 177Lu-lilotomab satetraxetan 0.5 ug/ml
# In short: as §1
SMILES,"growth inhibition by drug alone (U-2932 [1]; 10 nM, time (day): 3)","growth inhibition by drug alone (U-2932 [1]; 10 nM, time (day): 4)","growth inhibition by drug alone (U-2932 [1]; 10 nM, time (day): 5)","growth inhibition by drug alone (U-2932 [1]; 10 nM, time (day): 6)","growth inhibition by drug alone (U-2932 [1]; 1000 nM, time (day): 3)","growth inhibition by drug alone (U-2932 [1]; 1000 nM, time (day): 4)","growth inhibition by drug alone (U-2932 [1]; 1000 nM, time (day): 5)","growth inhibition by drug alone (U-2932 [1]; 1000 nM, time (day): 6)","growth inhibition by drug alone (RIVA [2]; 10 nM, time (day): 3)","growth inhibition by drug alone (RIVA [2]; 10 nM, time (day): 4)","growth inhibition by drug alone (RIVA [2]; 10 nM, time (day): 5)","growth inhibition by drug alone (RIVA [2]; 10 nM, time (day): 6)","growth inhibition by drug alone (RIVA [2]; 100 nM, time (day): 3)","growth inhibition by drug alone (RIVA [2]; 100 nM, time (day): 4)","growth inhibition by drug alone (RIVA [2]; 100 nM, time (day): 5)","growth inhibition by drug alone (RIVA [2]; 100 nM, time (day): 6)","growth inhibition by drug plus 177Lu-lilotomab satetraxetan (U-2932 [3]; 10 nM, time (day): 3)","growth inhibition by drug plus 177Lu-lilotomab satetraxetan (U-2932 [3]; 10 nM, time (day): 4)","growth inhibition by drug plus 177Lu-lilotomab satetraxetan (U-2932 [3]; 10 nM, time (day): 5)","growth inhibition by drug plus 177Lu-lilotomab satetraxetan (U-2932 [3]; 10 nM, time (day): 6)","growth inhibition by drug plus 177Lu-lilotomab satetraxetan (U-2932 [3]; 1000 nM, time (day): 3)","growth inhibition by drug plus 177Lu-lilotomab satetraxetan (U-2932 [3]; 1000 nM, time (day): 4)","growth inhibition by drug plus 177Lu-lilotomab satetraxetan (U-2932 [3]; 1000 nM, time (day): 5)","growth inhibition by drug plus 177Lu-lilotomab satetraxetan (U-2932 [3]; 1000 nM, time (day): 6)","growth inhibition by drug plus 177Lu-lilotomab satetraxetan (RIVA [4]; 10 nM, time (day): 3)","growth inhibition by drug plus 177Lu-lilotomab satetraxetan (RIVA [4]; 10 nM, time (day): 4)","growth inhibition by drug plus 177Lu-lilotomab satetraxetan (RIVA [4]; 10 nM, time (day): 5)","growth inhibition by drug plus 177Lu-lilotomab satetraxetan (RIVA [4]; 10 nM, time (day): 6)","growth inhibition by drug plus 177Lu-lilotomab satetraxetan (RIVA [4]; 100 nM, time (day): 3)","growth inhibition by drug plus 177Lu-lilotomab satetraxetan (RIVA [4]; 100 nM, time (day): 4)","growth inhibition by drug plus 177Lu-lilotomab satetraxetan (RIVA [4]; 100 nM, time (day): 5)","growth inhibition by drug plus 177Lu-lilotomab satetraxetan (RIVA [4]; 100 nM, time (day): 6)"
C=C1/C(=C\C=C2/CCC[C@]3(C)[C@@H]([C@H](C)/C=C/[C@H](C)C(C)C)CC[C@@H]23)C[C@@H](O)C[C@@H]1O [Doxercalciferol (Hectorol)],0.174,0.125,0.0899,0.0598,0.106,0.132,0.147,0.128,0.187,0.183,0.177,0.0541,0.0648,0.127,0.103,0.0636,0.15,0.183,0.229,0.36,0.0716,0.176,0.182,0.287,0.484,0.601,0.615,0.639,0.47,0.55,0.563,0.571
CN(C)c1ccccc1CN1CCCN(Cc2ccccc2N(C)C)C1c1ccncc1,0.0601,0.0484,-0.0775,-0.0436,-0.0515,0.0164,-0.0723,-0.322,-0.0275,-0.0402,-0.0946,-0.333,-0.107,-0.0882,-0.101,-0.219,-0.0506,-0.00857,0.0315,0.0251,-0.133,-0.00158,-0.031,-0.0122,0.403,0.514,0.537,0.54,0.416,0.506,0.504,0.487
Nc1cccc2c1C(=O)N(C1CCC(=O)NC1=O)C2=O (stereo unspecified) [Pomalidomide],0.00761,0.0144,-0.0587,-0.183,0.0958,0.25,0.271,0.309,-0.0396,-0.0278,-0.0766,-0.254,-0.0764,-0.115,-0.132,-0.196,0.0211,0.034,0.0448,0.147,0.233,0.391,0.414,0.472,0.434,0.529,0.549,0.555,0.439,0.414,0.434,0.443
O=C1NC(=O)/C(=C\c2cccc(C(F)(F)F)c2)S1,-0.0629,-0.0752,-0.145,-0.158,-0.0663,-0.0763,-0.118,-0.219,-0.238,-0.269,-0.325,-0.41,-0.524,-0.503,-0.514,-0.584,-0.0851,-0.0351,0.0122,0.101,-0.0652,-0.0183,0.0099,0.134,0.418,0.47,0.492,0.508,0.391,0.456,0.458,0.45
COc1ccc(CCN(C)CCCOc2ccc(S(=O)(=O)c3c(C(C)C)n(C)c4ccccc34)cc2)cc1OC,0.0869,0.0667,0.0917,-0.0299,0.0603,0.0699,-0.0056,-0.132,0.00966,0.000445,-0.0789,-0.342,-0.377,-0.25,-0.308,-0.545,0.0456,0.0938,0.156,0.171,0.135,0.145,0.18,0.298,0.605,0.642,0.664,0.661,0.48,0.536,0.542,0.544
Cn1cnc2c(F)c(Nc3ccc(Br)cc3Cl)c(C(=O)NOCCO)cc21 [AZD6244 (Selumetinib)],0.124,0.0689,-0.0711,0.0468,0.116,0.112,-0.011,0.127,0.0177,-0.0269,-0.137,-0.558,-0.313,-0.239,-0.319,-0.531,-0.00544,0.0596,0.0509,0.056,0.15,0.192,0.203,0.285,0.452,0.491,0.497,0.504,0.277,0.359,0.316,0.307
CN1CCN(c2cccc(Nc3nc4c(-c5ccc(S(C)(=O)=O)cc5)cccn4n3)c2)CC1,0.0344,0.0428,0.0368,0.113,0.028,0.0442,0.0461,0.102,-0.0335,-0.0683,-0.203,-0.505,-0.0314,-0.0426,-0.0675,-0.155,0.0292,0.0656,0.062,0.17,-0.0239,0.0604,0.101,0.21,0.369,0.484,0.496,0.524,0.396,0.419,0.425,0.401
CCN(CC)CCOc1ccc(Nc2ncc3cc(-c4c(Cl)cccc4Cl)c(=O)n(C)c3n2)cc1,0.107,0.071,0.00536,-0.00834,0.719,0.785,0.78,0.774,-0.00347,0.00881,-0.0667,-0.267,0.458,0.461,0.386,0.22,0.0115,0.0427,0.0614,0.118,0.958,0.972,0.981,0.984,0.458,0.527,0.536,0.546,0.495,0.473,0.405,0.287
C[C@]12CC[C@@H]3c4ccc(O)cc4CC[C@H]3[C@@H]1CC[C@@H]2O [Estradiol],0.0973,0.0727,-0.00691,-0.0255,0.0487,0.0434,-0.00409,-0.0239,0.262,0.163,0.098,-0.022,0.0522,0.0345,-0.0106,-0.0996,0.0604,0.113,0.146,0.26,0.0789,0.106,0.106,0.215,0.509,0.574,0.594,0.601,0.584,0.611,0.607,0.585
C[C@]12CC[C@@H]3c4ccc(O)cc4C[C@@H](CCCCCCCCC[S+]([O-])CCCC(F)(F)C(F)(F)F)[C@H]3[C@@H]1CC[C@@H]2O (stereo partly specified),0.0173,-0.00253,-0.129,-0.212,-0.176,-0.0393,-0.0718,-0.153,-0.00571,-0.0298,-0.0782,-0.352,-0.0427,-0.0179,-0.055,-0.154,-0.00503,0.0303,0.0351,0.137,-0.274,-0.0121,0.0312,0.0757,0.418,0.515,0.523,0.531,0.466,0.525,0.532,0.5
O=C(O)C1(C(=O)O)CCC1.[NH2-].[NH2-].[Pt+2] [Carboplatin],0.0266,-0.0103,-0.0119,-0.000763,-0.0124,-0.0343,-0.0455,0.00969,-0.0898,-0.143,-0.162,-0.249,-0.121,-0.164,-0.182,-0.229,-0.0315,0.0327,0.0748,0.141,0.0161,0.0456,0.0793,0.221,0.458,0.519,0.538,0.54,0.528,0.554,0.565,0.569
Cc1nc(Nc2ncc(C(=O)Nc3c(C)cccc3Cl)s2)cc(N2CCN(CCO)CC2)n1,-0.00248,-0.0473,-0.15,-0.0827,0.487,0.65,0.693,0.752,0.376,0.323,0.282,0.128,0.779,0.826,0.856,0.867,-0.0537,-0.0412,-0.0107,0.0287,0.607,0.75,0.816,0.88,0.558,0.581,0.582,0.575,0.838,0.89,0.901,0.91
C=CCc1cccc(/C=N/NC(=O)CN2CCN(Cc3ccccc3)CC2)c1O,0.126,0.104,0.0863,0.00412,0.161,0.136,0.0263,-0.0573,-0.0454,0.0184,-0.0886,-0.379,-0.195,-0.0942,-0.0824,-0.181,0.0573,0.108,0.173,0.215,0.15,0.163,0.17,0.249,0.608,0.648,0.666,0.668,0.392,0.492,0.488,0.509
CCc1c2c(nc3ccc(OC(=O)N4CCC(N5CCCCC5)CC4)cc13)-c1cc3c(c(=O)n1C2)COC(=O)[C@]3(O)CC [Irinotecan HCl Trihydrate (Campto)],-0.0148,-0.0323,-0.109,-0.0905,0.841,0.921,0.96,0.976,-0.0524,-0.159,-0.223,-0.511,-0.259,-0.163,-0.0382,0.00676,0.0165,0.04,0.0458,0.118,0.839,0.928,0.965,0.98,0.219,0.422,0.475,0.51,0.485,0.649,,
